D3 antag – qHTS of D3 Dopamine Receptor Antagonist: qHTS | D(3) dopamine receptor (Homo sapiens), P35462 | max response, negative = inhibition, % | hit rate 2.5% among 360,000 | D3R cells, DiscoveRx beta-arrestin luminescence, antagonist mode; stronger effect = lower value | AID 652054, 2013; in the data active = max response below about -50%; inconclusive = no clear call, values can overlap the other calls; note: % is set by controls: 0 for no effect and ±100 for the full control effect
Target sequence (P35462 whole entry, looked up): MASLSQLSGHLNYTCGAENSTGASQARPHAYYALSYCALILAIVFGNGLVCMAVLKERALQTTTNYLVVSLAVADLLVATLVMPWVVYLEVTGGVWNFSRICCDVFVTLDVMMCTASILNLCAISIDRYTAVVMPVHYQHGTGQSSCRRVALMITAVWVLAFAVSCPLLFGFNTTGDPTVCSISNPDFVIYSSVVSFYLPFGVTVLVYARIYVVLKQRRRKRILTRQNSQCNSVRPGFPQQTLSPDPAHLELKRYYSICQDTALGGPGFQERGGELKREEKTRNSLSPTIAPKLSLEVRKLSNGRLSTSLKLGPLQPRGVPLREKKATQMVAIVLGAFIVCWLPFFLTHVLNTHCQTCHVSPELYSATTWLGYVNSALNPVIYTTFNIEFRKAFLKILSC
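Cells expressing the human receptor were seeded at 1500 cells/well, incubated overnight at 37 degrees C in 5% CO2, then exposed to library compounds with dopamine controls for 90 minutes at 37 degrees C before luminescent detection.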
TDP1 cell CPT – qHTS for Inhibitors of human tyrosyl-DNA phosphodiesterase 1 (TDP1): qHTS in cells in presence of CPT | hit rate 12% among 420,000 | Potency, µM (highest dose often 46.2 µM), inactives show at the top dose activity change, negative = growth inhibition, hits mostly inhibitors | AID 686979, 2013 | chicken DT40 Tdp1-/-;hTDP1 cells + 20 nM CPT, ATP luminescence, 48 h; note: potency is the fitted concentration of half-maximal effect; % is set by controls: 0 for no effect and ±100 for the full control effect; nearly all actives have a fitted effect of over 55% in size
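Chicken DT40 Tdp1-/- cells complemented with human TDP1, 400 cells/well, exposed to compounds plus 20 nM camptothecin for at least 48 h at 37 C; viability read as ATP content by CellTiter-Glo luminescence.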
IL1B secr inh – qHTS for Inhibitors of Inflammasome Signaling: IL-1-beta AlphaLISA Primary Screen. hit rate 4.7% among 360,000. THP-1 LPS/ATP IL-1B secretion, AlphaLISA, 16 h; stronger effect = lower value. activity change, % at 57.5 µM; in the data active = activity change below about -50%; inconclusive = mostly about -30% to -49%; note: % is set by controls: 0 for no effect and ±100 for the full control effect
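Secreted IL-1B measured by AlphaLISA bead assay after 16 h compound exposure of THP-1 cells; compounds (final up to 57.5 uM) added 1 h before LPS (250 ng/mL) and ATP (1.25 mM) stimulation; lower signal means less secretion.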
D3 ag – qHTS of D3 Dopamine Receptor Agonist: qHTS | D(3) dopamine receptor (Homo sapiens), P35462 | D3R DiscoveRx beta-arrestin cells, luminescence, 90 min | max activation, % | hit rate 0.58% among 410,000; in the data active = max activation above about 30%; note: 0% is about no effect
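Cells at 1500/well, incubated overnight, then treated with pinned compounds (dopamine as control) for 90 min at 37 degrees C. DiscoveRx reagent added for 30 - 60 minutes at room temperature; luminescence read.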
ClpP mod – qHTS Assay for Activators of ClpP; hit rate 1.9% among 340,000; purified B. subtilis ClpP, FRET peptide cleavage, 20 min; Potency, µM (doses to about 57.5 µM), without a hit: at the top dose activity change, negative = active; active = well fitted falling curve with a large enough effect; inconclusive = small, poorly fitted or top-dose-only effect; inactive = no such curve, though single readings can be large or run the other way; note: potency is the fitted concentration of half-maximal effect; the source files actives as falling curves though it sought activators and does not explain the sign; nearly all actives have a fitted effect of over 65% in size
Target sequence (P80244 whole entry, looked up): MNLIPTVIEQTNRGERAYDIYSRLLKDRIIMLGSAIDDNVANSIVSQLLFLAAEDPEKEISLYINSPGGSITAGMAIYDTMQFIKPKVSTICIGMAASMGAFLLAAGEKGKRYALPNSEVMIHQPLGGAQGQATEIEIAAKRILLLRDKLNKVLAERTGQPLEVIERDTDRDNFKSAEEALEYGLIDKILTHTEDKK
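FRET quenching reversal measured ClpP activation: 10 microg/mL B. subtilis ClpP at pH 8 with the FRET-FV decapeptide, read at 430 nm after 320 nm excitation. The 20-min minus 0-min signal was scaled between DMSO/no-enzyme wells and ADEP (5.8 microM final).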
DT40 TDP1 no CPT – qHTS for Inhibitors of human tyrosyl-DNA phosphodiesterase 1 (TDP1): qHTS in cells in absence of CPT. Potency, µM (doses to about 46.2 µM), inactives show at the highest dose activity change, negative = growth inhibition, hits mostly inhibitors. AID 686978, 2013. DT40 Tdp1-/- hTDP1 cells, no CPT, ATP luminescence, 48 h. hit rate 15% among 420,000; note: potency is the fitted concentration of half-maximal effect; % is set by controls: 0 for no effect and ±100 for the full control effect; nearly all actives have a fitted effect of over 55% in size
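Chicken DT40 Tdp1-/- cells complemented with human TDP1, screened without camptothecin (DMSO vehicle only), 400 cells/well. Compounds pin-transferred, cells incubated at 37 °C for at least 48 hr. Growth read as ATP-dependent luminescence (CellTiter-Glo, 30 min at RT).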
An asterisk follows results filed as active; ? = inconclusive; · = no result given; [ ] = remark or other dose. Most compounds without a hit are left out; they make up all but 21% or so of the library. Unless noted, calls come from the whole dose curve; as a rule, active = well fitted inhibition curve with a large enough effect; inconclusive = small, poorly fitted or top-dose-only effect; inactive = flat fitted curve, though single readings scatter.

SMILES	D3 antag	TDP1 cell CPT	IL1B secr inh	D3 ag	ClpP mod	DT40 TDP1 no CPT
Cc1cccc(C)c1NC(=O)C1CCCN(CCCc2ccccc2)C1 (stereo not drawn)	-10.6	-23.2%	3.3	-3.9	1.5%	?
COc1cccc(NC(=O)CN(C2=NC3CS(=O)(=O)CC3S2)c2cccc(C)c2)c1 (stereo not drawn)	-1.6	7.8%	-65.4*	-3.1	1.4%	?
COC(=O)c1c(NC(=O)CN2CCCc3ccccc32)sc(C)c1C	-60.1*	20.6µM*	-4.1	-11.0	-13.3%	?
O=Nc1c(-c2ccccc2)cc2ccccn12	-3.3	?	-28.6	-12.5	0.6%	-20.6%
CC(C)CNS(=O)(=O)c1cc(C(=O)O)c(Cl)cc1Cl	5.3	4.4%	6.3	13.6	1.8%	4.4%
O=C(Cc1c(O)c2ccccc2[nH]c1=O)N(Cc1ccccc1)Cc1ccccc1	-12.9	-15.3%	65.3	1.6	?	-0.4%
CCOC(=O)C1CCN(Cc2nnnn2CCc2ccccc2)CC1	-2.2	6.0%	12.7	2.9	0.6%	24.7%
Cc1cccc(-n2c(C)nc3cc(C(=O)NCC4CCCO4)ccc32)c1 (stereo not drawn)	-11.1	-20.0%	-22.2	0.4	-0.2%	5.1%
Cc1ccc(SCc2[nH]nc3c2C2(CCSCC2)C(C#N)=C(N)O3)cc1	5.2	-10.7%	-7.2	3.0	0.9%	-25.0%
COc1ccc(S(=O)(=O)N2CCN(C(=O)c3c(C)nn(-c4ccccc4)c3Cl)CC2)cc1	0.0	?	-10.6	-14.5	-3.3%	23.1µM*
O=C(NNC1CC(c2ccccc2)=NN1C(=O)c1ccccc1)c1ccccc1 (stereo not drawn)	9.1	25.9µM*	-6.9	-4.1	2.1%	23.1µM*
CCCC(=O)NC(c1ccco1)c1cc([N+](=O)[O-])c2cccnc2c1O (stereo not drawn)	?	-7.0%	90.3	4.9	·	-22.5%
COc1ccccc1NC(=O)CN1CCN(CC(=O)Nc2cc(C)ccc2OC)CC1	-4.7	-23.3%	17.3	0.6	-2.4%	-28.0%
O=C(NN1C(=O)/C(=C/c2ccc(O)cc2)SC1=S)c1ccccc1O	-5.8	-1.7%	-8.8	-2.8	-2.0%	?
CN(C(=O)c1ccc2c(c1)N(Cc1ccccc1F)C(=O)c1ccccc1S2(=O)=O)C1CCCCC1	·	?	·	-1.5	0.1%	23.1µM*
CC(CNC(=S)Nc1cc(F)cc(F)c1)CSc1ccc(Cl)cc1 (stereo not drawn)	?	?	-97.4*	-0.5	·	25.9µM*
O=C(COc1ccc(Cl)cc1)N1CCN(c2ccc([N+](=O)[O-])c(N3CCCCC3)c2)CC1	21.1	?	-21.5	-2.7	-0.5%	?
O=C(C1CCN(c2nc(-c3ccccc3)nc3c2CCC3)CC1)N1CCCC1	1.4	?	0.0	6.0	-4.6%	?
COc1ccc2nc(-c3cccc(N)c3)[nH]c2c1	-16.4	?	-27.7	-10.9	?	23.1µM*
CC1CCCCN1c1nnc(NC(=O)Nc2ccccc2F)s1 (stereo not drawn)	·	?	·	1.1	-3.2%	20.6µM*
Cc1ccccc1-c1cc(C(=O)NCc2cccc(Br)c2)n(CC2CC(c3cccnc3)=NO2)n1 (stereo not drawn)	-29.1	?	-24.0	-21.6	-0.9%	18.4µM*
C/C=C/c1ccc(OCC(O)CNCC(c2ccc(OC)cc2)N(C)C)c(OC)c1 (stereo not drawn)	-12.2	?	-56.7*	-19.4	-2.0%	?
CCc1nnc(NC(=O)CSc2ccc(-c3nc4ccc(C)cc4[nH]3)cn2)s1	-17.1	?	8.4	-1.3	?	?
COc1ccc(-c2cc3nc(C)c(CCC(=O)NC4CCCCC4)c(C)n3n2)c(OC)c1	·	?	·	0.5	-5.1%	?
CCC(CC)(CC(=O)Nc1cccc(/C=C/c2nc(C3CCC3)cs2)c1)C(=O)O	·	-11.2%	·	-8.0	·	?
SMILES	D3 antag	TDP1 cell CPT	IL1B secr inh	D3 ag	ClpP mod	DT40 TDP1 no CPT
Clc1ccccc1NN(Cc1ccncc1)c1ccccc1Cl	-3.0	?	?	-6.3	0.6%	?
COc1ccc2c(c1)OC(C)CN(CC(=O)NCc1cn[nH]c1-c1ccc(F)cc1)C2 (stereo not drawn)	·	-1.5%[9.04 µM]	·	·	·	-18.6%
CC1=CC(C)(C)NC(=S)N1c1ccc(C)cc1	14.3	20.6µM*	7.9	6.4	0.0%	23.1µM*
O=C(CNS(=O)(=O)c1ccc(Br)cc1)N1CCN(c2ccc(F)cc2)CC1	?	?	-12.2	-2.0	-1.2%	18.4µM*
Cc1ccc(O)c(-c2cc(C(=O)Nc3ccc(S(=O)(=O)N4CC(C)OC(C)C4)cc3)[nH]n2)c1 (stereo not drawn)	0.9	25.9µM*	-74.4*	1.0	-0.1%	23.1µM*
Cc1ccc(C)c(NC(=O)CSc2cn(CC(=O)N3CCCCC3)c3ccccc23)c1	·	?	·	10.5	-2.3%	?
COc1ccc(CCNc2oc(-c3ccc(OC)c(OC)c3)nc2C#N)cc1	11.9	11.2µM*	-4.4	6.9	-9.4%	?
CCCCN1CC(=O)N2[C@H]3c4cc(Br)ccc4OC[C@@H]3[C@H](C(=O)OCC)[C@]2(C)C1=O	-9.0	?	-15.6	-10.9	1.0%	?
Cc1ccc(NC(=S)N2CCN(S(=O)(=O)c3ccc(C)cc3)CC2)cc1	?	-18.6%	-18.8	-8.1	-2.9%	-17.3%
CCc1nc2c(OCc3ccccc3C(=O)OC)cccn2c1N(C)C(=O)c1cccc(OC)c1	3.2	13µM*	-3.4	1.6	-1.8%	23.1µM*
CCCCCn1c(=S)[nH]c2cc(C(=O)N3CCN(C(=O)OCC)CC3)ccc2c1=O	-89.9*	-22.8%	55.1	2.9	·	?
CC(C)(C)c1ccc(NC(=O)Nc2ccc(F)cc2)cc1	-11.6	5.17µM*	?	2.8	·	6.51µM*
COC(c1ccccc1)c1nnc(CCC(=O)N2CCCCCCC2)o1 (stereo not drawn)	-16.4	-5.5%	19.0	12.3	·	-15.1%

Compound activity as filed in PubChem BioAssay.
